# ATXN viability: Viability Counterscreen for Primary qHTS for Inhibitors of ATXN expression; S2 cells (HEK-293 line with an ATXN2-luciferase reporter) viability, CellTiter-Fluor protease fluorescence, 24 h; Potency, µM (titrated, usually from 56.7 µM), hits mostly cytotoxic; 400,000 compounds, 0.49% hits; further: nearly all actives have a fitted effect of over 40% in size
# ATXN2 expr inh: Primary qHTS for Inhibitors of ATXN expression | HEK-293 ATXN2-luciferase reporter, luminescence, 24 h | Potency, µM (titrated, usually from 57 µM), without a hit: at the highest dose activity change, negative = inhibition, usual class: inhibitors | 360,000 compounds, 0.72% hits | AID 1745845, 2022; further: on the % scale 0 is the no-effect control and ±100 the full control effect; nearly all actives have a fitted effect of over 55% in size
#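 ATXN2-luciferase reporter cells (luciferase flanked by upstream and downstream ATXN2 gene portions) were treated 24 h at 37 °C with compounds at up to 57 uM. SteadyGlo luminescence gave expression; GF-AFC fluorescence gave viability.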
# KB-3-1 cytotox: qHTS assay for MDR1-selective chemotherapeutics: Primary screen using the parental adenocarcinoma cell KB-3-1; Potency, µM (doses to about 46.1 µM), actives largely listed as cytotoxic; 400,000 compounds, 1.4% hits; KB-3-1 viability, CellTiter-Glo ATP luminescence, 72 h; further: on the % scale 0 is the no-effect control and ±100 the full control effect; nearly all actives have a fitted effect of over 60% in size
#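 Using CellTiter-Glo luminescence, growth of non-resistant KB-3-1 adenocarcinoma cells is assessed 72 h after pin-tool compound addition at 37 °C. Normalized responses across the concentration series yield fitted curves.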
# HepG2 viability: qHTS for Inhibitors of TGF-b: Cytotox Counterscreen; Potency, µM (top dose mostly 46.1 µM), for the others: at the top dose activity change, negative = cytotoxicity, most hits filed as cytotoxic; 410,000 compounds, 0.76% hits; HepG2 CAGA-GFP viability, ATP luminescence, 18 h
#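 CellTiter-Glo luminescence gave cytotoxicity after 18 hours at 37 degrees C. The cells were HepG2 CAGA-GFP in 1% FBS DMEM, stimulated with 500 pg/mL TGF-beta after compound addition. %Activity was normalised to no-cell wells (complete cell-killing) and DMSO (no toxicity), and curves were fitted and classified.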
# KB-V1 MDR tox: qHTS assay for MDR1-selective chemotherapeutics: Primary screen using the drug-selected MDR subline cells KB-V1; 400,000 compounds, 3.4% hits; KB-V1 MDR cells viability, CellTiter-Glo, 72 h; Potency, µM (highest dose often 46.1 µM), hits mostly cytotoxic; further: on the % scale 0 is the no-effect control and ±100 the full control effect; nearly all actives have a fitted effect of over 60% in size
#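 Compound-treated KB-V1 multidrug-resistant cells, 72 h, 37 degrees C; viability by CellTiter-Glo. Fitted qHTS curves give the values.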
# TGFb SMAD3 inh: qHTS for Inhibitors of TGF-b; 410,000 compounds, 1.2% hits; HepG2 CAGA-GFP TGF-b/SMAD3 reporter, GFP fluorescence, 18 h; TGF-beta stimulated, 500 pg/mL final; Potency, µM (doses to about 46.1 µM), without a hit: at the top dose activity, negative = inhibition, usual class: inhibitors; further: on the % scale 0 is the no-effect control and ±100 the full control effect; nearly all actives have a fitted effect of over 65% in size
#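 HEPG2 CAGA-GFP cells (1000/well, DMEM with 1% FBS) were pre-incubated 2 h at 37 degrees C, given compound by pin tool, then stimulated with TGF-beta at 500 pg/mL final for 18 h before per-cell GFP fluorescence imaging.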
# * marks the source's active call; other numbers are inactive results; i = inactive; ? = inconclusive; · = no result shown. Rows were chosen to be rich in hits. Some 5.9% of all compounds tested hit in one or more screens of this group. The call rests on the fitted dose curve; in most records, active means well fitted curve in the direction sought with a large enough effect; inconclusive means small, poorly fitted or top-dose-only effect, or another doubt; inactive means no such curve, though single readings can be large; an effect the other way counts as inactive or inconclusive. Potency means the concentration at half of the fitted maximal effect.
SMILES,ATXN viability,ATXN2 expr inh,KB-3-1 cytotox,HepG2 viability,KB-V1 MDR tox,TGFb SMAD3 inh
CCCC1=Nc2cc(C(=O)NCc3ccccc3)ccc2Sc2ccccc21,·,·,·,8%,·,?
CNC1CCC(N(Cc2cccc(-c3ccncc3)c2)C(=O)c2sc3ccccc3c2Cl)CC1 (stereo not given),·,24µM*,·,·,·,·
Cc1cc(C)cc(NC2=CC(=O)CC(c3ccco3)C2)c1 (stereo not given),?,-1%,i,-10%,16µM*,-13%
Cc1ccc(OCc2ccc(-c3nc(C#N)c(NCc4cccnc4)o3)o2)cc1,?,?,?,-24%,?,-27%
COc1ccc(CNC(=O)CCn2c(=O)c3cccn3c3ccc(F)cc32)cc1OC,·,·,·,26%,·,6%
CC(=O)NC(c1ccco1)c1ccc2cccnc2c1O (stereo not given),i,10µM*,8.2µM*,-14%,?,?
C#CCN(Cc1ccc(OC)cc1)S(=O)(=O)C=C,·,·,?,15%,?,-22%
NC(Cc1ccc(Cl)cc1)c1csc(NC(=O)NCCc2ccccc2)n1 (stereo not given),28µM*,?,?,-111%,i,?
CS(=O)(=O)N(CC(=O)Nc1ccc2c(c1)OCO2)c1ccc(Cl)cc1,i,19%,i,1%,23µM*,13%
COc1ccc(N(CC(=O)NC2CCCC2)C(=O)Cn2nnc(-c3ccc(C)cc3)n2)cc1OC,i,-5%,i,0%,13µM*,0%
Clc1cccc(-c2nc(NCCCN3CCOCC3)c3ccccc3n2)c1,·,·,i,-43%,i,?
O=C(NCc1ccccc1)c1cccc(COc2ccc3c(c2)CCC3)c1,i,0%,i,-10%,16µM*,2%
COC(=O)C1=C(\O)CCCC/C=C\1C(=O)O,i,13%,i,2.8µM*,i,14%
CCCOc1ccc(F)cc1-c1cc(C(=O)Nc2ccc(OC)c(OC)c2)[nH]n1,?,?,?,-24%,21µM*,?
COc1ccc(NC(=O)c2cc(-c3cc(F)ccc3OC)n[nH]2)cc1OC,?,?,i,-27%,i,18%
CC(C)C1C(=O)N(Cc2cn(CCC3OCCCO3)nn2)CCS(=O)(=O)N1Cc1ccc(-c2ccncc2)cc1 (stereo not given),?,2%,16µM*,-4%,i,10%
COc1ccc2c(c1)oc1c(SCc3nc4ccccc4[nH]3)nc(C)nc12,?,-18%,?,-18%,?,-5%
O=C(NCC1CCCO1)c1ccc(CS(=O)(=O)c2ccc(Cl)cc2)o1 (stereo not given),i,-4%,i,-15%,23µM*,6%
Cc1c(C(=O)N2CCCCCC2)sc2ncnc(NCC3CCCO3)c12 (stereo not given),i,·,·,·,·,·
O=C(Nc1ccccc1)Nc1nc(-c2ccccc2)cs1,i,·,i,4%,i,1%
O=C(CSc1ccc(Cl)cc1)N1CCC(c2nc3ccccc3s2)CC1,i,-11%,?,-52%,10µM*,?
Cc1cc(C(=O)CN2C(=O)C(=O)N(Cc3ccco3)C2=O)c(C)n1CCc1ccc(F)cc1,?,-5%,18µM*,-11%,15µM*,-18%
C=CCNc1nc(NCc2ccc(NC(C)=O)cc2)c2sc(-c3ccccc3)cc2n1,32µM*,?,?,11µM*,?,?
Cc1cc(Br)ccc1NC(=O)CN1C(=O)C2C3CC(c4ccccc4)C(C3)C2C1=O (stereo not given),i,?,i,-9%,21µM*,-14%
COc1ccccc1CNC(=O)c1cc(S(=O)(=O)N2CCN(c3ccccc3)CC2)ccc1Cl,?,-10%,i,1%,4.6µM*,?

# Compound activity as filed in PubChem BioAssay.
